Measurements: ChEMBL document CHEMBL2218924, “A broad activity screen in support of a chemogenomic map for kinase signalling research and drug discovery” (Biochem J, 2013)

Key:
[1] = biological target: T1, Activin receptor type-1B (Homo sapiens) (UniProt P36896); conditions: at 1 µM
T1 sequence (whole entry): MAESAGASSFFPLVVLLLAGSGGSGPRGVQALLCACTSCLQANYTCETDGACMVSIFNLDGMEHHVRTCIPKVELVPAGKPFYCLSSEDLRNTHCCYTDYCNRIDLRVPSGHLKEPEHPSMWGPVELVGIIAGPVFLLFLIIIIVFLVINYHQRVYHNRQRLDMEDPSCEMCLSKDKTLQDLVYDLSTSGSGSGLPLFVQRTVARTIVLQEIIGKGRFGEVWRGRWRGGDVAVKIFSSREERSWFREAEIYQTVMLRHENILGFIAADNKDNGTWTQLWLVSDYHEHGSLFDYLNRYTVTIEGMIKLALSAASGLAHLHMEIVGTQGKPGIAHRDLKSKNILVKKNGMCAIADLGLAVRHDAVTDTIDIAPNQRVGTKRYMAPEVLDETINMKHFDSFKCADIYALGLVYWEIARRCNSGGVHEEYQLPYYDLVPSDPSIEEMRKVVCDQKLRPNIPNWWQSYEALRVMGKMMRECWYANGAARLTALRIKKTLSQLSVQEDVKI

[2] = biological target: T1, Activin receptor type-1B (Homo sapiens); conditions: at 10 µM
[3] = biological target: T2, AMP-activated protein kinase (AMPK) alpha-1/beta-1/gamma-1 (Homo sapiens) (UniProt P54619+Q9Y478+Q13131); conditions: at 1 µM
T2 sequence (P54619 whole entry): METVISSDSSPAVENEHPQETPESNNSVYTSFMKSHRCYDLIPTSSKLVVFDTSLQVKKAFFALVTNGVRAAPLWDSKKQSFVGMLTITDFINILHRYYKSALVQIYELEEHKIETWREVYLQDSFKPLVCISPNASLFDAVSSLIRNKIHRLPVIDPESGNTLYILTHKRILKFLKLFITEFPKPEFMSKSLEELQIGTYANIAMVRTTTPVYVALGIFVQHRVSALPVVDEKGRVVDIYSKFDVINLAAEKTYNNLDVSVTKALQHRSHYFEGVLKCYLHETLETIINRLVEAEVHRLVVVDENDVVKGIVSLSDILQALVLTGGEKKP
T2 sequence (Q13131 whole entry partner): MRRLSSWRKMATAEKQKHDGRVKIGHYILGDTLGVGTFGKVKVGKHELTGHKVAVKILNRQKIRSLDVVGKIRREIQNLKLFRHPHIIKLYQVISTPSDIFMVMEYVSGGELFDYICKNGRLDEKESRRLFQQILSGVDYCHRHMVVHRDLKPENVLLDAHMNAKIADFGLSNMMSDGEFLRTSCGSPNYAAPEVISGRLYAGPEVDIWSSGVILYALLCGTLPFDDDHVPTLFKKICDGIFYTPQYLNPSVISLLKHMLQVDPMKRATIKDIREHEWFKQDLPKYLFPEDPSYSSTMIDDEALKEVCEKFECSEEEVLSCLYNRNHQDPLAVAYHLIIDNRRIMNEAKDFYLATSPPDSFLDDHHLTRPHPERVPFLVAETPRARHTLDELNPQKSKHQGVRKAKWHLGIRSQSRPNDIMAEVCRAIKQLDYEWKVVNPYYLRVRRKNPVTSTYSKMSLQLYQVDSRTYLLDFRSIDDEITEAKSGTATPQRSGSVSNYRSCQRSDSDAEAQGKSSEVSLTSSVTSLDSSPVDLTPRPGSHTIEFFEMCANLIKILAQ
T2 sequence (Q9Y478 2-270 partner limits assumed): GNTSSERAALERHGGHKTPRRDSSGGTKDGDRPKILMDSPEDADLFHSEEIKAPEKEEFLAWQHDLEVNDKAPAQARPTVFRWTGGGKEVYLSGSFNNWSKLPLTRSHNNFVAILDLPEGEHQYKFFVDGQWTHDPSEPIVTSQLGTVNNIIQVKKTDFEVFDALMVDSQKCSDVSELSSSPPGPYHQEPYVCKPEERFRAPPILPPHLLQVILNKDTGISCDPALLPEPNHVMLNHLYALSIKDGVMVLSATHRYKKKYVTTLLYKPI

[4] = biological target: T2, AMP-activated protein kinase (AMPK) alpha-1/beta-1/gamma-1 (Homo sapiens); conditions: at 10 µM
[5] = biological target: T3, AMP-activated protein kinase, AMPK (Homo sapiens) (UniProt P54646+O43741+P54619+Q9UGJ0+Q9Y478+Q13131+Q9UGI9); conditions: at 1 µM
[6] = biological target: T3, AMP-activated protein kinase, AMPK (Homo sapiens); conditions: at 10 µM
[7] = biological target: T4, NUAK family SNF1-like kinase 1 (Homo sapiens) (UniProt O60285); conditions: at 1 µM
T4 sequence (whole entry): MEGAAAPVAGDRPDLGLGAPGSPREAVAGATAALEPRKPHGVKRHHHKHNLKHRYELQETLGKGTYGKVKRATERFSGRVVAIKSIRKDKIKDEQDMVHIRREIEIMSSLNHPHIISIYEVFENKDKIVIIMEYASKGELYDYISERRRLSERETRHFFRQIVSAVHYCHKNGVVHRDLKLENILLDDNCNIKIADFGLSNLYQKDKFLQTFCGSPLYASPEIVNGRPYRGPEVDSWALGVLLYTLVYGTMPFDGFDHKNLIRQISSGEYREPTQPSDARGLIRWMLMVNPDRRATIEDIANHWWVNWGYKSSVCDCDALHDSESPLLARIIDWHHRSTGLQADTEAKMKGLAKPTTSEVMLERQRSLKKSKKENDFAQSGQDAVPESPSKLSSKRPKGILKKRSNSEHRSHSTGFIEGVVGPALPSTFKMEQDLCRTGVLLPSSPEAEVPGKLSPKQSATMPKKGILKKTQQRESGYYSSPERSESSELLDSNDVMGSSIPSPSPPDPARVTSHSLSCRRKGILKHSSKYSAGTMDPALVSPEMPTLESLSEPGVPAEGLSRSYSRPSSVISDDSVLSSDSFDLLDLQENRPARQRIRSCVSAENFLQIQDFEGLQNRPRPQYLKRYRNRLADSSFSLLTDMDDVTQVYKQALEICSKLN

[8] = biological target: T4, NUAK family SNF1-like kinase 1 (Homo sapiens); conditions: at 10 µM
[9] = biological target: T5, Mitogen-activated protein kinase kinase kinase 5 (Homo sapiens) (UniProt Q99683); conditions: at 1 µM
T5 sequence (whole entry): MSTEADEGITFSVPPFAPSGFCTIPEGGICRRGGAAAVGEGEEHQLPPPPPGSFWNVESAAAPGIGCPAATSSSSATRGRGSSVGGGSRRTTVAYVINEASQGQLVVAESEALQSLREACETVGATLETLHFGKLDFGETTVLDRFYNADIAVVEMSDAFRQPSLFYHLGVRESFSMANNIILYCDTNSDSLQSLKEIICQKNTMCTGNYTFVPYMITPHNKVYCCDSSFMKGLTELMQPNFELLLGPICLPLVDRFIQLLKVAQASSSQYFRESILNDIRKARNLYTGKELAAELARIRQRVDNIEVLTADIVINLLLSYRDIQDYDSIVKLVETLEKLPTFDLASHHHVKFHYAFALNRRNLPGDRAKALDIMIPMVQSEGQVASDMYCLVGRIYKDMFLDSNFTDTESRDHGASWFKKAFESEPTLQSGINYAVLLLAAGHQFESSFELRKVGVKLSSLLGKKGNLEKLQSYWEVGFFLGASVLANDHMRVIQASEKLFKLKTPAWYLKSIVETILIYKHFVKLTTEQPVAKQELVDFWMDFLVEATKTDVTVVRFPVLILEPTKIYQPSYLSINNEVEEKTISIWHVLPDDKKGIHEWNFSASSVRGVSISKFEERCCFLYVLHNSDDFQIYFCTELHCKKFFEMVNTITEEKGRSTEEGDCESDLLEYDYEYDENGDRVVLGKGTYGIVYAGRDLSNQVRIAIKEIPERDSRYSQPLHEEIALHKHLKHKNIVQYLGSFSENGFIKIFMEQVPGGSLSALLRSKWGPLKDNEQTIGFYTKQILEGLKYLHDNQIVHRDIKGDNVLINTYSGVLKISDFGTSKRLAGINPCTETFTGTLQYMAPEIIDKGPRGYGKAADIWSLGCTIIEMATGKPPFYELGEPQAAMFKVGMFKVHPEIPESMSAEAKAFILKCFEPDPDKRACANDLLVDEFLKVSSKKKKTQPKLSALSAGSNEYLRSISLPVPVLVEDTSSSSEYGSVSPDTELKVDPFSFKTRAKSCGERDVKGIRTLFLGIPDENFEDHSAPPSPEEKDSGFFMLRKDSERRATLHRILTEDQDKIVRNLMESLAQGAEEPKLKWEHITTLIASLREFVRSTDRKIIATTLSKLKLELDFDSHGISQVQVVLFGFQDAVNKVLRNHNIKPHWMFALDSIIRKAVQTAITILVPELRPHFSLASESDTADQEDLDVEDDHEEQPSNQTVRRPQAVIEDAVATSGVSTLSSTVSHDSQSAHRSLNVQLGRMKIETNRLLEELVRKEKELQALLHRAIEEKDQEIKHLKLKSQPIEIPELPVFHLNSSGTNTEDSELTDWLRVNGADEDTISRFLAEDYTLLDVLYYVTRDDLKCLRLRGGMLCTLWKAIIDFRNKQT

[10] = biological target: Platelet-derived growth factor receptor alpha (Homo sapiens) (UniProt P16234); conditions: at 1 µM
Sequence of Platelet-derived growth factor receptor alpha (Homo sapiens) (P16234 whole entry): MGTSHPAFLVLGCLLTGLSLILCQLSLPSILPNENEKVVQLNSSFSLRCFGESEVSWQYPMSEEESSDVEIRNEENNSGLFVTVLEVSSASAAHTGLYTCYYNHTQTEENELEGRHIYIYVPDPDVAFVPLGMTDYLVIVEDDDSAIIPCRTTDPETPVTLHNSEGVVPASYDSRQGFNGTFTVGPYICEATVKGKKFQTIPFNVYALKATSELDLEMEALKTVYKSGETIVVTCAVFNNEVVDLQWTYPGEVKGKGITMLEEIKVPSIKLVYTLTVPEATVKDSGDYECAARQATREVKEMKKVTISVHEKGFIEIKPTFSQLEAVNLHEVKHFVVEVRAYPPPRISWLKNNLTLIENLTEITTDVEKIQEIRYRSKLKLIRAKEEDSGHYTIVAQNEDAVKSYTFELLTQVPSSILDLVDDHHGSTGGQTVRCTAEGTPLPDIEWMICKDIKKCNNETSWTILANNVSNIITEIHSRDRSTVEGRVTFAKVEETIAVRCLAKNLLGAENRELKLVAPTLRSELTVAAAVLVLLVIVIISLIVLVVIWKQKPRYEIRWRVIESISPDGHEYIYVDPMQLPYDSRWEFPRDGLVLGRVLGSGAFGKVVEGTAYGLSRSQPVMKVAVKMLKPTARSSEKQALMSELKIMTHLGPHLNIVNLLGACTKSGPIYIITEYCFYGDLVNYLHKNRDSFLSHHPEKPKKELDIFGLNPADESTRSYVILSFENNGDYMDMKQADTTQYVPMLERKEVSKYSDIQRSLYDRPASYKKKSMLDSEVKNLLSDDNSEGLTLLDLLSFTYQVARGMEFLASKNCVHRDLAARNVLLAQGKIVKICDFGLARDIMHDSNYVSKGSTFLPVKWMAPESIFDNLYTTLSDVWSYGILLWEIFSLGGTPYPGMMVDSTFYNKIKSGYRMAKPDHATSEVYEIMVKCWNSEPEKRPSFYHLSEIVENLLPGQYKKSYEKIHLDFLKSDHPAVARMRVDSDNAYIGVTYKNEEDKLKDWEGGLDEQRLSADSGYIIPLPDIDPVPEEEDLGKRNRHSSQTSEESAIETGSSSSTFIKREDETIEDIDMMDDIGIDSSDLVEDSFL

[11] = biological target: Platelet-derived growth factor receptor alpha (Homo sapiens) (UniProt P16234); conditions: at 10 µM
[12] = biological target: Platelet-derived growth factor receptor beta (Homo sapiens) (UniProt P09619); conditions: at 1 µM
Sequence of Platelet-derived growth factor receptor beta (Homo sapiens) (P09619 whole entry): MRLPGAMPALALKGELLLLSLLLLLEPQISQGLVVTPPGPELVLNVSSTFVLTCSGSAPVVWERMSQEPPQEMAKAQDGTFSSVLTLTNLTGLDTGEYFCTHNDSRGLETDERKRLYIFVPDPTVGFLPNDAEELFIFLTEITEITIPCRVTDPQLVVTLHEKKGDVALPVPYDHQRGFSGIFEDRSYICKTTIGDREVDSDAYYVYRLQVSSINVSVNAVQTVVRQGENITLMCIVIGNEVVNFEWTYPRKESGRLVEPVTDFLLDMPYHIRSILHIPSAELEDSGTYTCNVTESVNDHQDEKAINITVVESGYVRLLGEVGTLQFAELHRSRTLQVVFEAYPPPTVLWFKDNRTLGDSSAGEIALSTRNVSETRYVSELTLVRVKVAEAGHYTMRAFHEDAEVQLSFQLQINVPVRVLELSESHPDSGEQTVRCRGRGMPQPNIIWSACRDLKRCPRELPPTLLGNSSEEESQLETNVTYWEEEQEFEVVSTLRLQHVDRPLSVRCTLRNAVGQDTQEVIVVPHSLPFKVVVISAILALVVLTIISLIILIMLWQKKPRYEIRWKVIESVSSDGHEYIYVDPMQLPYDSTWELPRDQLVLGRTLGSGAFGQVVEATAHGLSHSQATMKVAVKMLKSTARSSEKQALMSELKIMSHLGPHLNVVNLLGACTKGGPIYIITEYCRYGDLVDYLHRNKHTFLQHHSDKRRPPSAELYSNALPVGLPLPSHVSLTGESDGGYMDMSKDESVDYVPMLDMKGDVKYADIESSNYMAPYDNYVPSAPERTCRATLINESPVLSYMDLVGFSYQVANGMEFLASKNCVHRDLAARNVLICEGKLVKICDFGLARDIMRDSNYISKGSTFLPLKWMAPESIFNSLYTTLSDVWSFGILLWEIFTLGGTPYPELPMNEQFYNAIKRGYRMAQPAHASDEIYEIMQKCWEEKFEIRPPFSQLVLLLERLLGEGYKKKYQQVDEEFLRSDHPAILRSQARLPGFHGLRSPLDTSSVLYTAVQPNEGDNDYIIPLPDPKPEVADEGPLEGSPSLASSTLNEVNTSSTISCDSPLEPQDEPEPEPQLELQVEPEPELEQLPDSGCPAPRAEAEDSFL

[13] = biological target: Platelet-derived growth factor receptor beta (Homo sapiens) (UniProt P09619); conditions: at 10 µM
[14] = biological target: T6, 3-phosphoinositide-dependent protein kinase 1 (Homo sapiens) (UniProt O15530); conditions: at 1 µM
T6 sequence (whole entry): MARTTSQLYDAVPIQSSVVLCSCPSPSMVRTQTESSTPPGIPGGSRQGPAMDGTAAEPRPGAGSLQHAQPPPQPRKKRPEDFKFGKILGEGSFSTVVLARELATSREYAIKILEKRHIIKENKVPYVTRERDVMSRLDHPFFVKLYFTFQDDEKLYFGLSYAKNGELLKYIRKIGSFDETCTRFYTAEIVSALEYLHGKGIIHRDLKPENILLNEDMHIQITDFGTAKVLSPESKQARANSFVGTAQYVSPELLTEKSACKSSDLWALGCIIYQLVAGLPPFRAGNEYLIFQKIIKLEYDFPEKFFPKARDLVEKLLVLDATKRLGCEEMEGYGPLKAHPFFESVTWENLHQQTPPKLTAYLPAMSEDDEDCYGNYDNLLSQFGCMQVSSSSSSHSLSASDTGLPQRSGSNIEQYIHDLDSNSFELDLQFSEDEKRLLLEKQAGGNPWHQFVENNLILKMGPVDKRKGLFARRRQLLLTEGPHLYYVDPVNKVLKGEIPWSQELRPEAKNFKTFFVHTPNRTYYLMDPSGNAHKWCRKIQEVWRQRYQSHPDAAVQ

[15] = biological target: T6, 3-phosphoinositide-dependent protein kinase 1 (Homo sapiens); conditions: at 10 µM
[16] = biological target: cAMP-dependent protein kinase catalytic subunit alpha (Homo sapiens) (UniProt P17612); conditions: at 1 µM
[17] = biological target: RAC-alpha serine/threonine-protein kinase (Homo sapiens) (UniProt P31749); conditions: at 1 µM
Sequence of RAC-alpha serine/threonine-protein kinase (Homo sapiens) (P31749 whole entry): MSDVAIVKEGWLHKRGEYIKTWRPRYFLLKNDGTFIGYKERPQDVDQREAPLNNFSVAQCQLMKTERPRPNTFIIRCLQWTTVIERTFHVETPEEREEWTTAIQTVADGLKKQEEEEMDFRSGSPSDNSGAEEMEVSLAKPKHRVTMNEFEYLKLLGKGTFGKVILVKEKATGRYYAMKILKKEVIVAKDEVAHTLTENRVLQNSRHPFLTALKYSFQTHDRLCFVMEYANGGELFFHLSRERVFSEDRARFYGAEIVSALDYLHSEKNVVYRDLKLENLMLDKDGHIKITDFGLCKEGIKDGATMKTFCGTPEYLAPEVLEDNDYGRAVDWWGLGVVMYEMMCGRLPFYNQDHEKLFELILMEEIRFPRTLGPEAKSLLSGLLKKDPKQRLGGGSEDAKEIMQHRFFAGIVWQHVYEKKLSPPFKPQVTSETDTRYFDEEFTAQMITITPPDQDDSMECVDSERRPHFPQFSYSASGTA

[18] = biological target: RAC-alpha serine/threonine-protein kinase (Homo sapiens) (UniProt P31749); conditions: at 10 µM
[19] = biological target: RAC-gamma serine/threonine-protein kinase (Homo sapiens) (UniProt Q9Y243); conditions: at 1 µM
Sequence of RAC-gamma serine/threonine-protein kinase (Homo sapiens) (Q9Y243 whole entry): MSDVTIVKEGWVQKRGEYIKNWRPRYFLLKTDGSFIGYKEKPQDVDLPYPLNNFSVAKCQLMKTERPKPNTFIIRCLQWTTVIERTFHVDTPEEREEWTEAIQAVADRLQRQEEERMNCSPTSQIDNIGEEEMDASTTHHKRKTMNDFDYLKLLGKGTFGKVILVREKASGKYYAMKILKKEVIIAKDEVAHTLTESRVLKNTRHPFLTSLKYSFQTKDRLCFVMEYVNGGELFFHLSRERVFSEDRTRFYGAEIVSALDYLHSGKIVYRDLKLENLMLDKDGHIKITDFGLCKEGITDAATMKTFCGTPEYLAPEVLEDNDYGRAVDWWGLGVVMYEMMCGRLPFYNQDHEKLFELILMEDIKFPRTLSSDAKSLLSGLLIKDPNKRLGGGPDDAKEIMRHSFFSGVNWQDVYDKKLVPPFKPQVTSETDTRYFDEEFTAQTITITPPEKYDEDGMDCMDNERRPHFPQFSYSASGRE

O=[N+]([O-])/C=C/c1ccc2c(c1)OCO2
residual activity [1]: 133% | residual activity [2]: 93% | residual activity [3]: 89% | residual activity [4]: 80% | residual activity [5]: 101% | residual activity [6]: 78% | residual activity [7]: 107% | residual activity [8]: 87% | residual activity [9]: 109% | residual activity [10]: 114% | residual activity [11]: 105% | residual activity [12]: 94% | residual activity [13]: 97% | residual activity [14]: 106% | residual activity [15]: 96% | residual activity [16]: 124% | residual activity [17]: 100% | residual activity [18]: 110% | residual activity [19]: 125%

COc1ccc2c(c1)/C(=C/c1cnc[nH]1)C(=O)N2
residual activity [2]: 82% | residual activity [3]: 47% | residual activity [4]: 8% | residual activity [7]: 17% | residual activity [8]: 8% | residual activity [11]: 82% | residual activity [14]: 76% | residual activity [15]: 20%

Nc1n[nH]c2nnc(-c3c(-c4ccccc4)nn4ccccc34)cc12
residual activity [17]: 111% | residual activity [18]: 99%

O=C(c1ccccc1)c1ccc(N2CCOCC2)cc1O
residual activity [17]: 96% | residual activity [18]: 98%

COc1ccc2c(c1)c(C1=C(c3c[nH]c4ccccc34)C(=O)NC1=O)cn2CCCN(C)C
residual activity [17]: 110% | residual activity [18]: 120%

COc1cc2ncnc(Nc3ccc(NC(=O)c4ccccc4)cc3)c2cc1OC
residual activity [17]: 105% | residual activity [18]: 110%

Cc1nc2cc3nc(-c4cccs4)cnc3cc2n1C
residual activity [17]: 100% | residual activity [18]: 105%

O=c1c2ccccc2[nH]c(=S)n1CCN1CCC(=C(c2ccc(F)cc2)c2ccc(F)cc2)CC1
residual activity [17]: 112% | residual activity [18]: 107%

CN(C)c1ccc(/C=C2\C(=O)Nc3ccccc32)cc1
residual activity [17]: 112% | residual activity [18]: 121%

O=c1cc(-c2cccc3c2Sc2ccccc2S3)oc(N2CCOCC2)c1
residual activity [17]: 99% | residual activity [18]: 103%

CCN(CC)CCCCN1c2ccccc2Oc2ccc(Cl)cc21
residual activity [17]: 104% | residual activity [18]: 104%

COc1ccc(CNc2nc(N(CCO)CCO)nc3c2ncn3C(C)C)cc1
residual activity [17]: 118% | residual activity [18]: 111%

O=C1Cc2c([nH]c3ccc([N+](=O)[O-])cc23)-c2ccccc2N1
residual activity [17]: 104% | residual activity [18]: 104%

CCCCc1c(-c2ccc(OC)cc2)[nH]c2nccnc12
residual activity [17]: 118% | residual activity [18]: 106%

O=C1NC(=O)/C(=C\c2ccc3nccnc3c2)S1
residual activity [17]: 106% | residual activity [18]: 108%

O=Nc1c(-c2c(O)[nH]c3ccccc23)[nH]c2ccccc12
residual activity [17]: 107% | residual activity [18]: 98%

O=[N+]([O-])c1ccc(-c2nc(-c3ccc(F)cc3)c(-c3ccncc3)[nH]2)cc1
residual activity [17]: 112% | residual activity [18]: 103%

c1ccc(-c2cnc(Nc3ccc(OCCN4CCCC4)cc3)s2)cc1
residual activity [17]: 102% | residual activity [18]: 115%

Cc1cc(Nc2nc(-c3ccccc3)nc3ccccc23)n[nH]1
residual activity [17]: 113% | residual activity [18]: 101%

Nc1ncnc2[nH]nc(Nc3ccc(F)cc3)c12
residual activity [17]: 111% | residual activity [18]: 109%

C[C@@H](N)[C@H]1CC[C@H](C(=O)Nc2ccncc2)CC1
residual activity [17]: 88% | residual activity [18]: 76%

Cn1c2ccccc2c2c3c(c4c5ccccc5n(CCC#N)c4c21)CNC3=O
residual activity [17]: 106% | residual activity [18]: 105%

CC(C)(C)c1nc2c3ccc(F)cc3c3c(=O)[nH]ccc3c2[nH]1
residual activity [17]: 98% | residual activity [18]: 104%

NC(=O)c1ccc2[nH]c(-c3ccc(Oc4ccc(Cl)cc4)cc3)nc2c1
residual activity [17]: 109% | residual activity [18]: 112%

Cc1ccc(S(=O)(=O)/C=C/C#N)cc1
residual activity [17]: 107% | residual activity [18]: 112%

Nc1ncnc2c1c(-c1ccc(Oc3ccccc3)cc1)cn2C1CCCC1
residual activity [17]: 105% | residual activity [18]: 111%

COc1ccc(C(=O)Nc2sc3c(c2C(N)=O)CCCC3)cc1OC
residual activity [17]: 103% | residual activity [18]: 109%

CC#CC(=O)Nc1cc2c(Nc3ccc(F)c(Cl)c3)ncnc2cn1
residual activity [17]: 101% | residual activity [18]: 107%

Nc1ncnc2c1cnn2-c1ccccc1
residual activity [17]: 96% | residual activity [18]: 96%

CO[C@@H]1[C@H](N(C)C(=O)c2ccccc2)C[C@H]2O[C@]1(C)n1c3ccccc3c3c4c(c5c6ccccc6n2c5c31)C(=O)NC4
residual activity [17]: 97% | residual activity [18]: 99%

CO[C@H]1[C@@H](OC)C[C@H](C)[C@@H](OC)C2=CC(=O)C=C(NC(=O)/C(C)=C/C=C/[C@H](OC)[C@@H](OC(N)=O)/C(C)=C/[C@@H]1C)C2=O
residual activity [17]: 112% | residual activity [18]: 114%
